# Source: the supplement of paper PMC7156485
# Where “and” joins values, the source holds several entries; their conditions need not be identical. Equal entries are not always repeated.
# How the values were obtained:
# Settings in all cases: concentration: 10 µM; 24 h
# [1] = test system: HCC1569; assay: cell number relative to DMSO (% of DMSO); higher = more cells (less growth inhibition / toxicity)
# Outline: (§1)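 Cells were seeded at 800 per well in 384-well plates with RPMI containing 10% FBS; both HCC1569 and TDF lines were used. Compounds were added at 10 µM for 24 h at 37 °C, in triplicate, before fixation in 3.7% formaldehyde and staining with a rabbit anti-H1.0 antibody, an AlexaFluor 647 secondary and DAPI. H1.0 nuclear intensity or cell number is reported as percent of the plate control using the median of replicates, and HCC1569 values were smoothed for positional effects.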
# [2] = test system: TDF; assay: as above
# Outline: as §1
# [3] = test system: TDF; assay: H1.0 immunofluorescence intensity relative to DMSO (% of DMSO); higher = stronger H1.0 induction, active = 120 or more
# Outline: as §1
# [4] = test system: HCC1569; assay: H1.0 immunofluorescence intensity relative to DMSO (% of DMSO); higher = stronger H1.0 induction, active = 140 or more
# Outline: as §1
# 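Throughout, for H1.0 immunofluorescence intensity relative to DMSO: TDF is a line of transformed human dermal fibroblasts of mesenchymal origin.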
# 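Throughout, for cell number relative to DMSO: TDF denotes transformed human dermal fibroblasts of mesenchymal origin.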
SMILES,cell number [1],cell number [2],H1.0 immunofluorescence intensity [3],H1.0 immunofluorescence intensity [4]
CCN(CC)CC(=O)Nc1c(C)cccc1C.Cl.O [Lidocaine.HCl.H2O],99,99.8,89.5 (inactive),103 (inactive)
CCCCCC=CCC=CCC=CCC=CCCCC(=O)OC(CO)CO [2-Arachidonoylglycerol],104,107,97.3 (inactive),99.5 (inactive)
O=C1C(=O)c2ccccc2C(O)=C1C1CCC(c2ccc(Cl)cc2)CC1 (configuration not stated) [Atovaquone],100,99,95 (inactive),108 (inactive)
CCN(CC)C(=O)c1ccc(O)c(OC)c1 [Vanillic acid diethylamide],101,103,94.3 (inactive),99.6 (inactive)
O=C1NC(=O)c2cc(Nc3ccc(F)cc3)c(Nc3ccc(F)cc3)cc21 [PKCbII/EGFR Inhibitor],95.1,111,89.7 (inactive),121 (inactive)
"CCCCCC1OC1CC=CCC=CCC=CCCCC(=O)O (configuration not stated) [14,15-Epoxyeicosatrienoic acid]",103,112,103 (inactive),94.8 (inactive)
C=C1CCC2OC2(C)CCC2C1CC2(C)C (configuration not stated) [Caryophylline],104,99,105 (inactive),91.3 (inactive)
Cc1cnc(Nc2ccc(OCCN3CCCC3)cc2)nc1Nc1cccc(S(=O)(=O)NC(C)(C)C)c1,67.1,43.3,116 (inactive),189 (active)
N#CC(=Cc1ccc(O)c(O)c1)C(=O)c1ccc(O)c(O)c1 [Tyrphostin AG 538],80.4,97.3,99.2 (inactive),190 (active)
CCCc1c(OCCCCc2nn[nH]n2)ccc(C(C)=O)c1O,104,101 and 110,97.5 (inactive) and 94.5 (inactive),105 (inactive)
CC(C)[N+](C)(CCOC(=O)C1c2ccccc2Oc2ccccc21)C(C)C.[Br-] [Propantheline bromide],99.3,107,95.1 (inactive),96.9 (inactive)
"Cl.c1ccc(C2CN3CCSC3=N2)cc1 (single isomer, unassigned; (-)) [(-)-Tetramisole hydrochloride]",108,97.3,92.4 (inactive),98.7 (inactive)
Cl.Cn1ccc2cc3c(cc21)CCN3C(=O)Nc1cccnc1,101,112,87.9 (inactive),100 (inactive)
CC(C)NCC(O)COc1ccc(CC(N)=O)cc1 (configuration not stated) [Atenolol],99.9,102,94.7 (inactive),113 (inactive)
N[C@H](C(=O)O)c1cccc(O)c1 [(S)-3-Hydroxyphenylglycine],95.2,99.7,102 (inactive),100 (inactive)
COc1ccc(S(=O)(=O)N2CCC[C@H]2C(=O)Nc2cc(C)cc(C)c2)cc1,101,113,95.5 (inactive),102 (inactive)
O=S(=O)(O)C1CCNCC1 [Piperidine-4-sulphonic acid],92.6,101,89 (inactive),122 (inactive)
CC1OC(Oc2c(-c3cc(O)c(O)c(O)c3)oc3cc(O)cc(O)c3c2=O)C(O)C(O)C1O (configuration not stated) [Myricitrin],103,101,94.8 (inactive),83.5 (inactive)
CCC(=C(CC)c1ccc(O)cc1)c1ccc(O)cc1 [Diethylstilbestrol],99.3,92.6,99 (inactive),111 (inactive)
"O=C1CC(=O)c2c(Cl)c(Cl)c(Cl)c(Cl)c21 [4,5,6,7-tetrachloro-1H-indene-1,3(2H)-dione]",101,103,117 (inactive),99.1 (inactive)
CSc1nc2ccc3nc(NC(=O)C(c4ccccc4)c4ccccc4)sc3c2s1,103,121,99.4 (inactive),94 (inactive)
"CCCCCCCCCCCCCCCCCCOP(=O)([O-])OC1CC[N+](C)(C)CC1 [1,1-dimethylpiperidinium-4-yl octadecyl phosphate]",103,96.6,98.2 (inactive),103 (inactive)
CC(C)(C#N)c1cc(Cn2cncn2)cc(C(C)(C)C#N)c1 [Anastrozole],102,101,99.4 (inactive),102 (inactive)
